The list is not random: actives were taken first. Their share in the collection is about 2.1%.
ADAM10 inh = inhibits human ADAM10 | 0.62% of 370,000 active | O14672 | inhibition, % at 7 µM | recombinant ADAM10, EDANS/DABCYL FRET peptide cleavage, 3 h;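 active means inhibition above a per-campaign cutoff equal to the mean of compounds falling between control-based bounds plus 3 SD, cut at about 20% in these data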;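 further: 0% = DMSO wells while the 100% control is not disclosed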
Rce1 inhib = inhibitors of yeast Ras-converting enzyme; 0.27% of 290,000 active; yeast membranes, quenched prenylated peptide cleavage fluorescence; calls only; Q03530;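 active means fall in fluorescence gain of 50% or more versus controls, with final raw signal at or below 3038400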;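 further: plate controls were neutral control wells for no effect and wells lacking membranes for full effect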
ADAM17 inh = ADAM17 inhibition, QFRET primary screen; P78536; recombinant ADAM17, EDANS/DABCYL FRET peptide cleavage; inhibition, % at 6.95 µM; 0.83% of 370,000 active; AID 720648;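 active means inhibition above the mean of compounds lying between control limits plus 3 SD, set per campaign, cut at about 8.5% in these data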;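 further: 0% = DMSO-only wells as the low control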
PLCb3 inh = blocks human PLC-beta3 enzyme activity | Q01970 | Purified PLC-beta3, fluorogenic substrate, fluorescence | inhibition, % at 12.2 µM | 0.18% of 370,000 active; in the data active means inhibition above about 11%;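 further: 0% = median of compound wells on plate and 100% = full blocker control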
PLCg1 inh = blocks human PLC-gamma1 enzyme activity; P19174; purified PLC-gamma1, fluorogenic substrate, fluorescence; inhibition, % at 12.2 µM; 0.84% of 370,000 active; AID 720700; in the data active means inhibition above about 9.5%
ADAM10 confirm = confirmation of inhibitors of human ADAM10 | shares compounds with ADAM10 inh | ADAM10 QFRET peptide cleavage, EDANS fluorescence | inhibition, % at 6.95 µM | 1% of 2,100 active;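 active means inhibition above about 20% chosen separately for each screening run, limit read from the data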;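 further: 0% = DMSO wells and 100% = marimastat wells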
ADAM17 ctr = inhibits human ADAM17 in ADAM10 exosite counter-screen; ADAM17 QFRET peptide cleavage, EDANS fluorescence; shares compounds with ADAM10 inh; 0.5% of 2,100 active; inhibition, % at 6.95 µM;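 active means mean triplicate inhibition above the solvent-only control wells' mean plus 3 SD, cut at about 12% in these data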;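 further: 0% = DMSO wells and 100% = marimastat wells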
ADAM10 counter = ADAM10 inhibition, counter-screen for ADAM17 exosite hits. shares compounds with ADAM17 inh. recombinant ADAM10, EDANS/DABCYL FRET peptide cleavage, 3 h. inhibition, % at 6.95 µM. 47% of 2,900 active;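 active means mean inhibition over the triplicate runs exceeds the activity threshold set in the earlier primary screen, cut at about 20% in these data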;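 further: 0% = DMSO wells and 100% = marimastat wells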
ADAM17 confirm = human ADAM17 inhibition, confirmation | shares compounds with ADAM17 inh | recombinant ADAM17, EDANS/DABCYL QFRET peptide cleavage | inhibition, % at 6.95 µM | 65% of 2,900 active;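 active means mean inhibition across replicates above the hit cutoff set in the primary screen, cut at about 8.5% in these data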;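 further: 0% = DMSO wells and 100% = marimastat wells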
Active calls of the source: *; i = inactive; . = not tested or not shown.

SMILES	ADAM10 inh	Rce1 inhib	ADAM17 inh	PLCb3 inh	PLCg1 inh	ADAM10 confirm	ADAM17 ctr	ADAM10 counter	ADAM17 confirm
COCOCCn1cc(CN2CCS(=O)(=O)N(Cc3ccc(-c4ccc(Cl)c(Cl)c4)cc3)C(C)C2=O)nn1 (configuration not stated)	23*	.	11*	0	2	7	2	35*	19*
CC(=O)Nc1ccc(CNc2nc3cc(-c4ccsc4)sc3c(=O)n2C)cc1	-2	.	-2	1	-1	.	.	.	.
CCOC(=O)c1c(C)[nH]c(C(=O)N(C)CC(=O)Nc2ccc(OCC)c(OCC)c2)c1C	-7	.	3	2	1	.	.	.	.
Cc1ccc([C@H]2C[C@H](n3cc(COC(=O)c4ccccc4)nn3)[C@@H](O)CN2Cc2cccs2)cc1	24*	.	12*	-3	1	6	2	12	9.2*
CCCCCCCCNC(=S)NCCN1CCCCC1	3	i	3	5	7	.	.	.	.
CN(Cc1ccccc1)C(=O)c1ccc(NC(=O)Cc2cccc(NC(=O)C3CCCN(C(=O)CCc4ccccc4)C3)c2)cc1 (configuration not stated)	24*	.	14*	3	8	3	2	24*	14*
NC(CSCc1ccccc1Cl)C(=O)O (configuration not stated)	-15	i	-4	-7	-2	.	.	.	.
Cc1ccc(C)c(N(CC(=O)NC(C)C)C(=O)CCC(=O)Nc2ccccn2)c1	1	i	4	-3	6	.	.	.	.
Cc1ccc(O)c(-c2cc(-c3ccc(F)cc3)no2)c1	2	i	-1	-75	-59	.	.	.	.
CCn1c2ccccc2c2cc(NS(=O)(=O)c3ccccc3C)ccc21	25*	i	9.4*	2	8	6	3	21*	12*
O=C(Cc1cccc2ccccc12)Nc1ccc(OC(F)F)c(Cl)c1	23*	i	9.9*	1	7	6	2	30*	20*
CN1CCN(c2ccc([N+](=O)[O-])c(-n3nc(-c4ccccc4)c4ccccc4c3=O)c2)CC1	20*	.	13*	9	9.6*	1	0	15	9.7*
c1ccc2c(-c3[nH]ncc3CNCCCn3ncc4ccccc43)cccc2c1	-8	i	-3	-4	-1	.	.	.	.
COC(=O)[C@]12C[C@H](CC(=O)NCc3cccc(C(F)(F)F)c3)C(=O)N(Cc3ccco3)C1=C[C@H](C1CCCC1)O[C@@H]2C	21*	.	9.0*	0	2	7	1	17	8.9*
O=C(Nc1ccccc1)OCCOc1ccc(Cl)cc1Cl	32*	.	12*	7	6	5	2	28*	15*
Nn1cnnc1N/N=C/c1cccc(Cl)c1Cl	5	i	-2	-2	7	.	.	.	.
COc1ccc(OC)c(-n2c(-c3cc(-c4ccc(F)cc4)n[nH]3)n[nH]c2=S)c1	20*	i	9.3*	2	2	1	1	0	3
CCOC(=O)c1ccc(-c2c(-c3ccccc3OC)sc3ccc(OC)cc23)cc1F	-2	.	-4	-4	-2	.	.	.	.
